This is part of a sample that, as a whole, favours compounds with a hit. Of some 83,000 tested, about 20% had one in any assay.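 In brief: 96-well plates, 48 h treatment, single concentration, percent growth endpoint.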 The source made the active and inactive calls. The calls were made as follows: active = growth percent below 10; inactive = the rest.
system: HS 578T breast; assay: NCI-60 one-dose screen, 48 h (100 = growth as untreated, 0 = no growth, -100 = all killed); settings: 10 µM unless noted

SMILES	growth
CN(C)c1ccc(C2Nc3ccccc3-n3cccc32)cc1 (centres undefined)	95.5% (inactive)
O=[N+]([O-])c1cccc(-c2nc3sccn3c2-c2ccnc(NCCCNS(=O)(=O)c3ccc(F)cc3)n2)c1	22.2% (inactive)
COc1ccc(-n2c(C)nc3c(c(C)nn3-c3ccccc3)c2=O)cc1	21.6% (inactive)
COc1ccc(-n2cc(-c3ccccc3)c3c(SCC(=O)N/N=C/c4ccc([N+](=O)[O-])cc4)ncnc32)cc1	105% (inactive)
Nc1c(C(=O)Nc2ccccc2)sc2nc3c(cc12)CN(CCc1ccccc1)CC3	89.1% (inactive)
CCOC(=O)c1c2ncccc2n2c(=O)n(-c3ccc(Cl)cc3)nnc12	93.9% (inactive)
OC(c1cccc(C(F)(F)F)c1)c1cnccc1NC1CCCCCC1 (centres undefined)	64.4% (inactive)
NC(=S)N/N=C/c1cc(-c2cccc(N)c2)ccn1	38.1% (inactive)
COc1ccc(CCN2CCCn3c2nc2ccccc2c3=O)cc1	38.9% (inactive)
O=C(/C=C\c1cccc([N+](=O)[O-])c1)c1ccccc1	86.5% (inactive)
CCOC(=O)C(Cc1cc(I)c(O)c(I)c1)NC(=O)c1ccccc1 (centres undefined)	87% (inactive)
COc1cc(C#N)cc(OC)c1OCCN(CCOc1c(OC)cc(C#N)cc1OC)S(=O)(=O)c1ccc(C)cc1	99% (inactive)
CN1CCN(Cc2ccc(NC(=O)c3cncc(C#Cc4cncc5nccnc45)c3)cc2C(F)(F)F)CC1	39.6% (inactive)
Nc1nc(-c2ccc(F)cc2)cc(-c2cnn(-c3ccccc3)n2)n1	106% (inactive)

Source: PubChem BioAssay (NCI)
